Measurements reported in the supplement of paper PMC7411054.
Where a name gives a salt, the structure may show the parent alone.

Columns and labels:
Assay in all cases: lowest phenotypically active concentration; higher = less potent
Settings in all cases: treatment time: 24 h
HepG2-GM130-SQSTM1 = tested on: HepG2-GM130-SQSTM1
Summary of the method: (§1)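 Four wells per concentration (0.3, 1, 3 or 9 µM) were treated for 24 h in each of fifteen gene-edited reporter lines from A549, HepG2 and WPMY1 cells, then imaged live. After normalising live-cell features to solvent control wells, deviation was defined as ≥3 of 4 wells lying past the 95th percentile of control Euclidean distances. Reproducibility was defined as a median replicate Pearson correlation above the 95th percentile of non-replicates. Both had to hold for phenotypic activity.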

HepG2-TP53BP1-CLTA = tested on: HepG2-TP53BP1-CLTA
Summary of the method: as §1

HepG2-TUBA1B-RELA = tested on: HepG2-TUBA1B-RELA
Summary of the method: as §1

WPMY1-ACTB-RAB5A = tested on: WPMY1-ACTB-RAB5A
Summary of the method: as §1

WPMY1-TUBA1B-RELA = tested on: WPMY1-TUBA1B-RELA
Summary of the method: as §1

HepG2-CANX-COX4 = tested on: HepG2-CANX-COX4
Summary of the method: as §1

WPMY1-TP53BP1-CLTA = tested on: WPMY1-TP53BP1-CLTA
Summary of the method: as §1

WPMY1-CANX-COX4 = tested on: WPMY1-CANX-COX4
Summary of the method: as §1

A549-TP53BP1-CLTA = tested on: A549-TP53BP1-CLTA
Summary of the method: as §1

| Structure (SMILES) | lowest phenotypically active concentration (HepG2-GM130-SQSTM1) [µM] | lowest phenotypically active concentration (HepG2-TP53BP1-CLTA) [µM] | lowest phenotypically active concentration (HepG2-TUBA1B-RELA) [µM] | lowest phenotypically active concentration (WPMY1-ACTB-RAB5A) [µM] | lowest phenotypically active concentration (WPMY1-TUBA1B-RELA) [µM] | lowest phenotypically active concentration (HepG2-CANX-COX4) [µM] | lowest phenotypically active concentration (WPMY1-TP53BP1-CLTA) [µM] | lowest phenotypically active concentration (WPMY1-CANX-COX4) [µM] | lowest phenotypically active concentration (A549-TP53BP1-CLTA) [µM] |
| --- | --- | --- | --- | --- | --- | --- | --- | --- | --- |
| O=C1Cc2cc(CCN3CCN(c4nsc5ccccc45)CC3)c(Cl)cc2N1 [ziprasidone] | 3 | 9 | 3 |  |  |  |  |  |  |
| Clc1ccc2c(c1)C(N1CCNCC1)=Nc1ccccc1O2 [amoxapine] | 9 |  | 3 | 9 | 9 |  |  |  |  |
| NC(=O)C(c1ccccc1)(c1ccccc1)[C@@H]1CCN(CCc2ccc3c(c2)CCO3)C1 [darifenacin] | 9 | 9 |  |  |  | 9 | 9 |  |  |
| N#C/C(=C/c1ccc(-c2cc(Cl)ccc2Cl)o1)C(=O)Nc1cccc2ncccc12 |  |  |  |  |  |  |  | 9 |  |
| COCCCC/C(=N/OCCN)c1ccc(C(F)(F)F)cc1 [fluvoxamine] |  | 9 | 9 | 9 |  |  |  |  |  |
| CCCc1cc(C)n(C)c(=O)c1CN(C)C(=O)c1cc(-c2ccc(N3CCN(C(C)C)CC3)nc2)cc2c1cnn2C(C)C | 3 | 3 |  | 3 | 9 |  | 9 | 3 |  |
| CN1CCC(CN2c3ccccc3Sc3ccccc32)C1 (stereo unspecified) [methdilazine] | 9 | 9 | 9 | 9 | 9 |  | 9 | 9 |  |
| O=c1cc(N2CCOCC2)oc2c(-c3cccc4c3sc3ccccc34)cccc12 | 1 | 1 | 1 | 1 | 9 | 3 | 3 | 1 |  |
| Cc1cc2nc(NCCCO)n(CC(=O)c3cc(C(C)(C)C)c(O)c(C(C)(C)C)c3)c2cc1C |  |  | 9 |  |  |  |  |  |  |
| COc1cc(NC(=O)c2cccc(-n3cc(NC(=O)Nc4cccc(C)c4)cn3)c2)cc(OC)c1OC |  |  |  |  | 9 |  |  |  |  |
| CN(C)CCCN1c2ccccc2Sc2ccc(C(F)(F)F)cc21 [triflupromazine] |  |  | 9 | 9 | 9 |  |  | 9 |  |
| CCSc1ccc2c(c1)N(CCCN1CCN(C)CC1)c1ccccc1S2 [thiethylperazine] | 9 |  | 9 | 9 | 9 |  | 9 | 9 |  |
| O=C(CCCN1CCC(O)(c2ccc(Cl)cc2)CC1)c1ccc(F)cc1 [haloperidol] | 9 | 9 | 9 |  |  |  |  |  |  |
| COc1ccc(Cl)cc1NC(=O)Nc1cc(C)nc2ccccc12 | 3 | 3 | 3 |  |  | 1 |  |  |  |
| CCCCCCCCCCCCC/C=C/[C@@H](O)[C@H](CO)N(C)C [N,N-Dimethylsphingosine] | 9 | 3 | 9 | 3 | 3 | 3 | 9 | 3 |  |
| CNCCCC12CCC(c3ccccc31)c1ccccc12 [maprotiline] | 9 | 9 | 3 | 9 | 9 |  | 9 | 9 |  |
| Fc1ccc([C@@H]2CCNC[C@H]2COc2ccc3c(c2)OCO3)cc1 [paroxetine] | 9 | 9 | 3 | 9 | 9 |  | 9 | 9 |  |
| CC(CN1c2ccccc2Sc2ccccc21)N(C)C (stereo unspecified) [promethazine] | 9 | 9 | 9 | 9 | 9 |  | 9 |  |  |
| CC(CN(C)C)CN1c2ccccc2Sc2ccccc21.CC(CN(C)C)CN1c2ccccc2Sc2ccccc21 (stereo unspecified) [alimemazine] | 9 | 9 | 9 | 9 | 9 |  |  |  |  |

| Structure (SMILES) | lowest phenotypically active concentration (HepG2-GM130-SQSTM1) [µM] | lowest phenotypically active concentration (HepG2-TP53BP1-CLTA) [µM] | lowest phenotypically active concentration (HepG2-TUBA1B-RELA) [µM] | lowest phenotypically active concentration (WPMY1-ACTB-RAB5A) [µM] | lowest phenotypically active concentration (WPMY1-TUBA1B-RELA) [µM] | lowest phenotypically active concentration (HepG2-CANX-COX4) [µM] | lowest phenotypically active concentration (WPMY1-TP53BP1-CLTA) [µM] | lowest phenotypically active concentration (WPMY1-CANX-COX4) [µM] | lowest phenotypically active concentration (A549-TP53BP1-CLTA) [µM] |
| --- | --- | --- | --- | --- | --- | --- | --- | --- | --- |
| CN(C)CC(O)Cn1c2ccc(Br)cc2c2cc(Br)ccc21 (stereo unspecified) [Wiskostatin] | 3 | 3 | 3 | 3 | 3 | 9 | 9 | 3 |  |
| O[C@H](CNC[C@H](O)[C@@H]1CCc2cc(F)ccc2O1)[C@@H]1CCc2cc(F)ccc2O1 [nebivolol] |  | 9 | 3 | 3 | 3 |  | 9 | 9 |  |
| O=C(Nc1ccncc1)c1cc([N+](=O)[O-])ccc1Cl | 9 | 9 | 9 |  | 9 | 3 |  | 9 | 9 |
| CC[C@H](CO)Nc1nc(Nc2cccc(-c3ccccn3)c2)c2ncn(C(C)C)c2n1 [(R)-DRF053 dihydrochloride] | 9 | 9 | 9 |  | 9 |  |  | 9 |  |
| O=c1cc(-c2ccccc2)oc2cc(O)cc(O)c12 [Chrysin] |  |  |  |  |  |  | 9 | 9 |  |
| N#Cc1ccc2ncnc(NCCc3ccccc3)c2c1 [Senexin A] |  |  |  | 1 | 3 | 9 |  | 3 |  |
| Cc1ccc(NC(=O)c2cccc(C(C)(C)C#N)c2)cc1Nc1ccc2ncn(C)c(=O)c2c1 | ≤ 0.3 | ≤ 0.3 | ≤ 0.3 | 3 |  | ≤ 0.3 | 9 | 9 | 1 |
| COc1cc2nccc(Oc3ccc(NC(=O)C4(C(=O)Nc5ccc(F)cc5)CC4)cc3)c2cc1OC |  |  |  | 3 |  |  |  |  |  |
| CC(C)c1c(C(=O)Nc2ccccc2)c(-c2ccccc2)c(-c2ccc(F)cc2)n1CC[C@@H](O)C[C@@H](O)CC(=O)O [atorvastatin] | 3 | 9 | 3 | 1 | 3 | 9 | 9 | 3 |  |
| Cc1ccc(S(=O)(=O)c2ccc([N+](=O)[O-])o2)cc1 | 9 |  | 3 | 3 | 9 |  | 3 | 9 |  |
| CCC(=O)N1CCOc2c(cc(-c3ccc(OC)c(OC)c3)cc2OC[C@H]2CCCN(C)C2)C1 |  |  | 9 |  |  | 9 |  | 9 |  |
| CC(C)(C)n1nc(-c2ccc(Cl)cc2)c2c(N)ncnc21 |  | 3 |  |  |  |  |  |  |  |
| COc1cc(OC)c2c(=O)[nH]c(-c3cc(C)c(OCCO)c(C)c3)nc2c1 [apabetalone] | 9 |  |  |  | 9 | 9 | 9 |  |  |
| CNC(=O)c1cc(Oc2ccc(NC(=O)Nc3ccc(Cl)c(C(F)(F)F)c3)c(F)c2)ccn1 [regorafenib] | ≤ 0.3 | ≤ 0.3 | ≤ 0.3 |  |  | 3 | 9 |  | 9 |
| CCc1nc(-c2cccc(C)c2)c(-c2ccnc(NC(=O)c3ccccc3)c2)s1 | 1 | 3 | 1 | 9 | 9 | 1 |  |  |  |
| O=C1c2c(O)cccc2Cc2cccc(O)c21 [anthralin] |  |  |  | 9 | 9 |  |  |  |  |
| CC(C)c1nc(CN(C)C(=O)N[C@H](C(=O)N[C@@H](Cc2ccccc2)C[C@H](O)[C@H](Cc2ccccc2)NC(=O)OCc2cncs2)C(C)C)cs1 [ritonavir] | 9 |  |  |  |  |  |  |  |  |
| O=C(/C=C/c1ccc2ccccc2n1)c1ccncc1 | 9 |  | 9 | 9 | 9 |  | 9 |  |  |
